In article PMC7862700, “An all-to-all approach to the identification of sequence-specific readers for epigenetic DNA modifications on cytosine”:

Experiments:
Experiment in all cases: DAPPL (digital affinity profiling via proximity ligation, sequencing); 10 mM Tris-HCl pH 7.5, 50 mM NaCl, 1 mM DTT, 4% glycerol, room temperature, 30 min; GST-TFs on glutathione beads, 16-mer random dsDNA library, 0.1% formaldehyde crosslink after washing; high values mean tight binding
[1] = target: T1, FLI1 (Homo sapiens, UniProt Q01543 1-452); conditions: protein: recombinant; tags: N-terminal GST; dsDNA, one strand shown
T1 sequence: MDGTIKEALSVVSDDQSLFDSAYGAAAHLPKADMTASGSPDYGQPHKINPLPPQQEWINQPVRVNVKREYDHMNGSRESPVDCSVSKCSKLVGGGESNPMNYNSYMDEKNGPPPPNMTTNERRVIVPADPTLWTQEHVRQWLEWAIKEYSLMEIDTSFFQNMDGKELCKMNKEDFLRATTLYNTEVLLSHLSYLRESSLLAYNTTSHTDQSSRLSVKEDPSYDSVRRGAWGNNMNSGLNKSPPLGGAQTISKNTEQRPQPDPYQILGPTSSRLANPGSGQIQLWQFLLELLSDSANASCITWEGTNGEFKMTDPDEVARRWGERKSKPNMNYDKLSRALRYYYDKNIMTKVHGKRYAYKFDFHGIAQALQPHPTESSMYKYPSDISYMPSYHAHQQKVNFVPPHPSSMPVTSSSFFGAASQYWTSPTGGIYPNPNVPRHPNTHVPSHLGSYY
Outline: (§1)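 Binding signal is defined as a hexamer's read frequency for one factor over its frequency for the tag-only sample. To obtain reads, GST-fused human transcription factors were expressed in yeast, captured on glutathione beads, barcoded with DNA and pooled with that sample. Pools met 200 nmole of a 16-mer random double-stranded DNA library in Tris/NaCl/DTT/glycerol buffer for 30 min at room temperature before washing, 0.1% formaldehyde crosslinking, proximity ligation (BsaI/T4 ligase, 1 h, 37 °C), PCR and Illumina NextSeq500 sequencing.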

[2] = target: T2, ELK1 (Homo sapiens, UniProt P19419 1-428); conditions: protein: recombinant; tags: N-terminal GST; dsDNA, one strand shown
T2 sequence: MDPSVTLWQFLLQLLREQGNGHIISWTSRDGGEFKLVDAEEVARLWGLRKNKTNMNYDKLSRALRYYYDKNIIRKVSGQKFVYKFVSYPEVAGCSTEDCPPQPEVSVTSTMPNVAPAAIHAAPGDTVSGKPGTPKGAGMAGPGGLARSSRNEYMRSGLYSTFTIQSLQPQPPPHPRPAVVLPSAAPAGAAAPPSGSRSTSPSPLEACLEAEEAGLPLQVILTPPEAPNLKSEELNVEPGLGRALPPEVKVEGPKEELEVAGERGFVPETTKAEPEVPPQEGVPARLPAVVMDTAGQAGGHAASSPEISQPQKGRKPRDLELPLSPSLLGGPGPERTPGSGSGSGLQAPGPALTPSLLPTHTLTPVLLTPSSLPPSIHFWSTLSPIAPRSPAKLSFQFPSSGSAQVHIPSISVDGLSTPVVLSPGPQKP
Outline: as §1

[3] = target: T3, GABPA (Homo sapiens, UniProt Q06546 1-454); conditions: protein: recombinant; tags: N-terminal GST; dsDNA, one strand shown
T3 sequence: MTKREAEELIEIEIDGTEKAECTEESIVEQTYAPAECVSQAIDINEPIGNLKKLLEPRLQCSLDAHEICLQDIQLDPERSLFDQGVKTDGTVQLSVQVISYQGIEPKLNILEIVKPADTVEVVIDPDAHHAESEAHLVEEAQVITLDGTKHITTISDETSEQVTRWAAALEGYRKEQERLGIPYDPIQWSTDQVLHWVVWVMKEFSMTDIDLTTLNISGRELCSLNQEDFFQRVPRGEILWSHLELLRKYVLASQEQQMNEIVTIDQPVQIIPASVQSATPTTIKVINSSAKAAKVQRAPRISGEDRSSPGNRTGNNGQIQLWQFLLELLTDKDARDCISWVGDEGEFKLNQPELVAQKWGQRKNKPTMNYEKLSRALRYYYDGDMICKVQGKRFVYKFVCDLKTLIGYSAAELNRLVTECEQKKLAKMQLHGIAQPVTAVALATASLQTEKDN
Outline: as §1

[4] = target: T4, ERG (Homo sapiens, UniProt P11308 1-479); conditions: protein: recombinant; tags: N-terminal GST; dsDNA, one strand shown
T4 sequence: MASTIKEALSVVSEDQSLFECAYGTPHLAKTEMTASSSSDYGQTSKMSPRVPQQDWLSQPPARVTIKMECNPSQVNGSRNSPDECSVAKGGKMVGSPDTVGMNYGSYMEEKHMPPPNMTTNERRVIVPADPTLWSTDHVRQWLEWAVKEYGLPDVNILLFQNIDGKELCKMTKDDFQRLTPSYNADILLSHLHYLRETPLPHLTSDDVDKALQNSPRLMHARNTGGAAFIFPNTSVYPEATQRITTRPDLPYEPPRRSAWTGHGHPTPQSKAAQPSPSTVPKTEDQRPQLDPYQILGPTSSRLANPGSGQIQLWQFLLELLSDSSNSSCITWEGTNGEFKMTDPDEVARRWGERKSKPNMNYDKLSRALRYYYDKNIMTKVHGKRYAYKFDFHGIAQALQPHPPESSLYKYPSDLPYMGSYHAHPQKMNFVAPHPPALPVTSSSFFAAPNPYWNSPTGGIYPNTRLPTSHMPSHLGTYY
Outline: as §1

[5] = target: ELF1 (Homo sapiens, UniProt P32519 1-619); conditions: protein: recombinant; tags: N-terminal GST; dsDNA, one strand shown
Outline: as §1

[6] = target: T5, EHF (Homo sapiens, UniProt Q9NZC4 1-300); conditions: protein: recombinant; tags: N-terminal GST; dsDNA, one strand shown
T5 sequence: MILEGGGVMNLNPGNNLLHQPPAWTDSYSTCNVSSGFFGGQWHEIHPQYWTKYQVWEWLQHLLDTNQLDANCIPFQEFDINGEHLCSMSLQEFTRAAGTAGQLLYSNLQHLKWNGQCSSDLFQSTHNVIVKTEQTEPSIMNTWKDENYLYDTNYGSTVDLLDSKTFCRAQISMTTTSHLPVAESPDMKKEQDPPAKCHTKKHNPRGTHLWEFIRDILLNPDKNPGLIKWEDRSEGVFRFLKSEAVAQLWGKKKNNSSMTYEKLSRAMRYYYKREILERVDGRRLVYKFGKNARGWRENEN
Outline: as §1

[7] = target: SPI1 (Homo sapiens, UniProt P17947 1-270); conditions: protein: recombinant; tags: N-terminal GST; dsDNA, one strand shown
Outline: as §1

[8] = target: SPIB (Homo sapiens, UniProt Q01892 1-262); conditions: protein: recombinant; tags: N-terminal GST; dsDNA, one strand shown
Outline: as §1

[9] = target: T6, ELK3 (Homo sapiens, UniProt P41970 1-407); conditions: protein: recombinant; tags: N-terminal GST; dsDNA, one strand shown
T6 sequence: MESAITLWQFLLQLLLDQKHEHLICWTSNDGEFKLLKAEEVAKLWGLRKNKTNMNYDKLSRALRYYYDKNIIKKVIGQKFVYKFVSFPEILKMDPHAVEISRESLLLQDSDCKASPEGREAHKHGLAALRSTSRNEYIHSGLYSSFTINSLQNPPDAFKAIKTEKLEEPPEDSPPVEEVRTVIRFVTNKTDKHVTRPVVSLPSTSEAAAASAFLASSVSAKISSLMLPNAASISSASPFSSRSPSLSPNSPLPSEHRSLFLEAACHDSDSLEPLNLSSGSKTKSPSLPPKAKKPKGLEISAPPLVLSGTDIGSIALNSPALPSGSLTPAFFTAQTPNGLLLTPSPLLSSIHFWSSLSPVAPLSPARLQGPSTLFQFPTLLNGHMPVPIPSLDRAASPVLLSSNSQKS
Outline: as §1

[10] = target: T7, FEV (Homo sapiens, UniProt Q99581 1-238); conditions: protein: recombinant; tags: N-terminal GST; dsDNA, one strand shown
T7 sequence: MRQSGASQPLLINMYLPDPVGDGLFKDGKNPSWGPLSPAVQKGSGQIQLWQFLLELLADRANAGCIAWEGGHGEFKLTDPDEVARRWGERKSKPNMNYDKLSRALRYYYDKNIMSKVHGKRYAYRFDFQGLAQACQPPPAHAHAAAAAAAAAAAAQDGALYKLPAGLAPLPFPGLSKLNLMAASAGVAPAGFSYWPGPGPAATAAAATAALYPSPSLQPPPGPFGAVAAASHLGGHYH
Outline: as §1

[11] = target: ETV5 (Homo sapiens, UniProt P41161 1-510); conditions: protein: recombinant; tags: N-terminal GST; dsDNA, one strand shown
Outline: as §1

[12] = target: HSF1 (Homo sapiens, UniProt Q00613 1-529); conditions: protein: recombinant; tags: N-terminal GST; chain copies: 3; dsDNA, one strand shown
Outline: as §1

[13] = target: T8, SPIC (Homo sapiens, UniProt Q8N5J4 1-248); conditions: protein: recombinant; tags: N-terminal GST; dsDNA, one strand shown
T8 sequence: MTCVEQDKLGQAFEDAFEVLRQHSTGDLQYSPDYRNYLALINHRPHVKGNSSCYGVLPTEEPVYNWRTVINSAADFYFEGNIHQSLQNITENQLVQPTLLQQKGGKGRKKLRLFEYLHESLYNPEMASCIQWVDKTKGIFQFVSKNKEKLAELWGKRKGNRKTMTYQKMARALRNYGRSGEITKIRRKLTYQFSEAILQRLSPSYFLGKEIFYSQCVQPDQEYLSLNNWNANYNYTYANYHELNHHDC
Outline: as §1

[14] = target: ELF4 (Homo sapiens, UniProt Q99607 1-663); conditions: protein: recombinant; tags: N-terminal GST; dsDNA, one strand shown
Outline: as §1

[15] = target: T9, ELK4 (Homo sapiens, UniProt P28324-2 1-405); conditions: protein: recombinant; tags: N-terminal GST; dsDNA, one strand shown
T9 sequence: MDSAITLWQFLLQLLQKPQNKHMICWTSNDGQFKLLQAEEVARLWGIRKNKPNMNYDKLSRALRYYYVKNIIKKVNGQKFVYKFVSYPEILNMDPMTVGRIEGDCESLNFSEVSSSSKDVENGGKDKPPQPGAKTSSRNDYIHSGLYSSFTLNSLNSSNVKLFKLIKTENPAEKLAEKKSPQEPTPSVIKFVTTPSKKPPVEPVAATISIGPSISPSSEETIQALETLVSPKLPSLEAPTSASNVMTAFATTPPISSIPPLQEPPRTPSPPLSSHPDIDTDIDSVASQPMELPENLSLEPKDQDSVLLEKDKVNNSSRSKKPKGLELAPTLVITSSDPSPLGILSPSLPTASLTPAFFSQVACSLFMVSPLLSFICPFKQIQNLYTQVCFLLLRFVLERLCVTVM
Outline: as §1

[16] = target: T10, ETV2 (Homo sapiens, UniProt O00321 1-342); conditions: protein: recombinant; tags: N-terminal GST; dsDNA, one strand shown
T10 sequence: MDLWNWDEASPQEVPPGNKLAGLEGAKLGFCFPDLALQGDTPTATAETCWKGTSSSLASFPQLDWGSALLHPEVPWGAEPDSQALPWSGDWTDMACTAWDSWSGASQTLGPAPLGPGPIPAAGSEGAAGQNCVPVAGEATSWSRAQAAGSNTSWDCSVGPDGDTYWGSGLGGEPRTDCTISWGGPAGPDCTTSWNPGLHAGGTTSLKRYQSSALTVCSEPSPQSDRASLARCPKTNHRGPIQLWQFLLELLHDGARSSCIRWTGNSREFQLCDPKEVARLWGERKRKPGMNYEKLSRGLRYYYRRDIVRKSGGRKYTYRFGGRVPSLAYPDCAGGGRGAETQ
Outline: as §1

[17] = target: T11, ELF3 (Homo sapiens, UniProt P78545 1-371); conditions: protein: recombinant; tags: N-terminal GST; dsDNA, one strand shown
T11 sequence: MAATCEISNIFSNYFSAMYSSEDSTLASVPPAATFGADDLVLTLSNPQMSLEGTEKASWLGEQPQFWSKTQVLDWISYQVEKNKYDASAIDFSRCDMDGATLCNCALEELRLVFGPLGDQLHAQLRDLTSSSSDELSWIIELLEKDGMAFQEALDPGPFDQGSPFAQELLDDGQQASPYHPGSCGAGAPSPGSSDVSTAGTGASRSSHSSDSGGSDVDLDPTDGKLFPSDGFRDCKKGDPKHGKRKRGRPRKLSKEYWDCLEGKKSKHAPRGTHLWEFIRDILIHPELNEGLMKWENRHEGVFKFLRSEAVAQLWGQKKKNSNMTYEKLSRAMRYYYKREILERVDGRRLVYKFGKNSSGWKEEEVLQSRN
Outline: as §1

[18] = target: CRX (Homo sapiens, UniProt O43186 1-299); conditions: protein: recombinant; tags: N-terminal GST; dsDNA, one strand shown
Outline: as §1

[19] = target: ETV1 (Homo sapiens, UniProt P50549 1-477); conditions: protein: recombinant; tags: N-terminal GST; dsDNA, one strand shown
Outline: as §1

Sequence of CRX (O43186 whole entry): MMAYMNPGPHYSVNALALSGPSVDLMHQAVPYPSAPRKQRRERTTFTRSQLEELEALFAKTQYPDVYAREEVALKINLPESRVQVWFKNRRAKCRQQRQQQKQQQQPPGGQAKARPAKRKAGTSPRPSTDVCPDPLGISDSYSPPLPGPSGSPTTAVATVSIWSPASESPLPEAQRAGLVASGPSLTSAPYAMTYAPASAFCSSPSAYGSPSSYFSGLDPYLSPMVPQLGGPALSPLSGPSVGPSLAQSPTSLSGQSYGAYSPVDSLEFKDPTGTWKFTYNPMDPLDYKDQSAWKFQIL
Sequence of SPIB (Q01892 whole entry): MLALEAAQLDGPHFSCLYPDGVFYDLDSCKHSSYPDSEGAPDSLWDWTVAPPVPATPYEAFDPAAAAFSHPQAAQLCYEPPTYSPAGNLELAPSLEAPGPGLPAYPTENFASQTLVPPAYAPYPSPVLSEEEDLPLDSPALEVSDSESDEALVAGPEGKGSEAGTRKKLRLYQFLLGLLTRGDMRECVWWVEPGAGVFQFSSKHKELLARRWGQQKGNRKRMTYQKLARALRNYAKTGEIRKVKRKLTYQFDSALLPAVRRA
Sequence of HSF1 (Q00613 whole entry): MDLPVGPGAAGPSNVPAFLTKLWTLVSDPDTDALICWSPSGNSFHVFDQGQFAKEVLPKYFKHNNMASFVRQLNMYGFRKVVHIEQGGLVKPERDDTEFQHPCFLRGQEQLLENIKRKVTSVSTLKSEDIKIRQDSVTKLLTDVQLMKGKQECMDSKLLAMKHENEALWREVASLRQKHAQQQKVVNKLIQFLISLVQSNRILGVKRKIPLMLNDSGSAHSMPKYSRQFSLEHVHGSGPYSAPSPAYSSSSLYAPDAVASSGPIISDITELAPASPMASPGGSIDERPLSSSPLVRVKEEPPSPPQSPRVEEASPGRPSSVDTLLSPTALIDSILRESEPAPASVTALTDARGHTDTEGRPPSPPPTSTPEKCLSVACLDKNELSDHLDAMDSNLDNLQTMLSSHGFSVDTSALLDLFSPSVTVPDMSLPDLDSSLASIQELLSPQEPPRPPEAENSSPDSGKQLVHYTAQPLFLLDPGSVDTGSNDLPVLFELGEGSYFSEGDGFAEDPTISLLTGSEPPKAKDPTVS
Sequence of ETV5 (P41161 whole entry): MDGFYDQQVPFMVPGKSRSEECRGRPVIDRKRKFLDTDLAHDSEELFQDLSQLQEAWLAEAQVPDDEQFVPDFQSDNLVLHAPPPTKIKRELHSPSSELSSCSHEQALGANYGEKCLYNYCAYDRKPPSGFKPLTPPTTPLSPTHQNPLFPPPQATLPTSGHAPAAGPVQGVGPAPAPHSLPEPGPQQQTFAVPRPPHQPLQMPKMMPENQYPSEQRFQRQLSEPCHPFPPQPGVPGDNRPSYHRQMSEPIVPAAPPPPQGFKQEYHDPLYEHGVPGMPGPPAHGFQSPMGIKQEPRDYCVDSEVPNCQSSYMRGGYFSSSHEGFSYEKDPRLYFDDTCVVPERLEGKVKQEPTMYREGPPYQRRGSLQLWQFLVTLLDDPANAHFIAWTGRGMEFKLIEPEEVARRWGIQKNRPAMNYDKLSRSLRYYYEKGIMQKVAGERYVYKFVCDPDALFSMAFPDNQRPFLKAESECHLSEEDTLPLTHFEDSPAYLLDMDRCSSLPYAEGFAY
Sequence of ETV1 (P50549 whole entry): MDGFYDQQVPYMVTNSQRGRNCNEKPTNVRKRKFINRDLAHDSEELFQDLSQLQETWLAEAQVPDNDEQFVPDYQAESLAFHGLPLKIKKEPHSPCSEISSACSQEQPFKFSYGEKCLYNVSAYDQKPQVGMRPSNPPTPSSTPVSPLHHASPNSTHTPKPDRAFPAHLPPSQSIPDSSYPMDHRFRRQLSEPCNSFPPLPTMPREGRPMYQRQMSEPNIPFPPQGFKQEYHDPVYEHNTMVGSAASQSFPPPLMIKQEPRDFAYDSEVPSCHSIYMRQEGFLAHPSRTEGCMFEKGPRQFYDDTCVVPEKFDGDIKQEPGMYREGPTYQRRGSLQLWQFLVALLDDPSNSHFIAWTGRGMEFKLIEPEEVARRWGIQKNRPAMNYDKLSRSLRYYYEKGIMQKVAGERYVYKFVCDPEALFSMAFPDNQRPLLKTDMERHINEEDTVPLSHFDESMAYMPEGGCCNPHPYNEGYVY
Sequence of ELF4 (Q99607 whole entry): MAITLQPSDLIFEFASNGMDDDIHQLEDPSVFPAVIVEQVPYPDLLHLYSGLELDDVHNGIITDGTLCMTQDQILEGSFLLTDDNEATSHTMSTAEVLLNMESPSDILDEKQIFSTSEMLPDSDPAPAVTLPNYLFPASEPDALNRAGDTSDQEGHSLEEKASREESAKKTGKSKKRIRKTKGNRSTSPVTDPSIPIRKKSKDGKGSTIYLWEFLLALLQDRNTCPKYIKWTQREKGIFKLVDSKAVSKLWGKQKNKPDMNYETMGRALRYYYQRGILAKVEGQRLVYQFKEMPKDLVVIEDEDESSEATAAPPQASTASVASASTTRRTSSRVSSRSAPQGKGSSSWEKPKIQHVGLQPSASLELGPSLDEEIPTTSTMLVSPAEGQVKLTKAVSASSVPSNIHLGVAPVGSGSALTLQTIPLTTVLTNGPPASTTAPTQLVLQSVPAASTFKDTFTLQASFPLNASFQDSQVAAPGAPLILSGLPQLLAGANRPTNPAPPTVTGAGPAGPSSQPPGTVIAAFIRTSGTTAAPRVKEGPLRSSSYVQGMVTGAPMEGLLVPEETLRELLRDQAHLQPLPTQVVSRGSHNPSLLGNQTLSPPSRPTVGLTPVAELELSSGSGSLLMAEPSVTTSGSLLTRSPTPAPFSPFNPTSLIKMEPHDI
Sequence of ELF1 (P32519 whole entry): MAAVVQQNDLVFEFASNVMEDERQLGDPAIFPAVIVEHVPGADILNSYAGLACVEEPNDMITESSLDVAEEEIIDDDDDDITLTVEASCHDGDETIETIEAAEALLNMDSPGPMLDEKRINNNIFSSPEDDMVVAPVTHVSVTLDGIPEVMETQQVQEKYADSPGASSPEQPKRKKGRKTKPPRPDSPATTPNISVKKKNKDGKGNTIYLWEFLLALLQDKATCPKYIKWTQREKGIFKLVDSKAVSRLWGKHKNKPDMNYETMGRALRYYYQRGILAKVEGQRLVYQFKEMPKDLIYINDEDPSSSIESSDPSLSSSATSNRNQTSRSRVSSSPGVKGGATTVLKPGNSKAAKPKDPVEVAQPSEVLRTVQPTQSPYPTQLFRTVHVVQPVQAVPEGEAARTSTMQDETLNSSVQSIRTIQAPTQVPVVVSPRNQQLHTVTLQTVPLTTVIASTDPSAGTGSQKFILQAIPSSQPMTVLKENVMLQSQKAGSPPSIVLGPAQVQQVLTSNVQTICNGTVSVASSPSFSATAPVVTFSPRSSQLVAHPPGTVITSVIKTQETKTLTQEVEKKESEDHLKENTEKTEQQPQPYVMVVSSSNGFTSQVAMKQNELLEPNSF

**Q.** For CTATTC, which binding signal [1] is on record?
**A.** 1.33 fold enrichment (6-mer frequency, TF over GST control)

**Q.** What about the binding signal [2] of the same sequence?
**A.** 1.34 fold enrichment (6-mer frequency, TF over GST control)

**Q.** What about the binding signal [3] of the same sequence?
**A.** 1.34 fold enrichment (6-mer frequency, TF over GST control)

**Q.** What about the binding signal [4] of the same sequence?
**A.** 1.35 fold enrichment (6-mer frequency, TF over GST control)

**Q.** What about the binding signal [5] of the same sequence?
**A.** 1.42 fold enrichment (6-mer frequency, TF over GST control)

**Q.** What about the binding signal [6] of the same sequence?
**A.** 1.42 fold enrichment (6-mer frequency, TF over GST control)

**Q.** And the binding signal [7]?
**A.** 1.29 fold enrichment (6-mer frequency, TF over GST control)

**Q.** What about the binding signal [8] of the same sequence?
**A.** 1.23 fold enrichment (6-mer frequency, TF over GST control)

**Q.** What about the binding signal [9] of the same sequence?
**A.** 1.13 fold enrichment (6-mer frequency, TF over GST control)

**Q.** What about the binding signal [10] of the same sequence?
**A.** 1.28 fold enrichment (6-mer frequency, TF over GST control)

**Q.** And the binding signal [11]?
**A.** 1.35 fold enrichment (6-mer frequency, TF over GST control)

**Q.** And the binding signal [12]?
**A.** 1.57 fold enrichment (6-mer frequency, TF over GST control)

**Q.** And the binding signal [13]?
**A.** 1.49 fold enrichment (6-mer frequency, TF over GST control)

**Q.** What about the binding signal [14] of the same sequence?
**A.** 1.26 fold enrichment (6-mer frequency, TF over GST control)

**Q.** And the binding signal [15]?
**A.** 1.32 fold enrichment (6-mer frequency, TF over GST control)

**Q.** What about the binding signal [16] of the same sequence?
**A.** 1.37 fold enrichment (6-mer frequency, TF over GST control)

**Q.** And the binding signal [17]?
**A.** 1.38 fold enrichment (6-mer frequency, TF over GST control)

**Q.** And the binding signal [18]?
**A.** 1.16 fold enrichment (6-mer frequency, TF over GST control)

**Q.** And the binding signal [19]?
**A.** 1.28 fold enrichment (6-mer frequency, TF over GST control)
